Over roughly 59,000 sequences, the read-out has its median near -0.00055; the lowest 2% begin near -2. Many of the other results were omitted from the sample, so the lowest values are more common in it than they were.

The nature of the test: Identification of proteins required for the processing of the EWS-FLI1 nascent transcript.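 Also: robust z of luciferase light less the median z of siRNAs with the same seed.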 The conditions noted are these: TC32 Ewing sarcoma NR0B1-luc vs CMV-luc (EWS-FLI1 target promoter against control promoter), 48 h; screened at 20 nM (by protocol). The method, boiled down: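 Readout: OneGlo luminescence, 48 h post-transfection, TC32-NR0B1-luc vs TC32-CMV-luc in parallel. siRNA 20 nM final, RNAiMax lipid, 600 cells/well; z-score-MAD transformed, then seed-adjusted.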
Turning to UCCAUGUUGACUAAGAUUC against GRHL3, the seed-corrected z-score was -0.595.
As for UUAGCAUGAUGAUCAAGGC against LIN28B, the figure is 0.22; as for UUGUAGUUCAGCUGGUUGU against SPATA2, -2.04.
Under AAAGUGUCUAGCCCUAUGG against MESP1 stands 0.768.
As for UUCUGUUCAAAUCCAUUGG against BUD13, the figure is -0.753; as for UAUAAGUAAGCCUAGCUUG against C16orf54, 0.684.
Regarding UGAAGUACACCUUAAAGCC against SCN4A, the seed-corrected z-score is 0.557.
Under UAAGGUUCUCCCUCACAGC against JAKMIP2 stands -0.785; under UCAUAAGUCAGGGUAUGCC against MPTX1, -3.31.
As for UGUAGAAUGAUCACCAACC against PCNX4, the figure is 0.471; as for UCACGGUGCACAAAGUUCU against ZAP70, -0.0104.
As for UAGUCAACGUUGGACACGG against PRR22, the figure is 0.319.
UCCAUUAUCCCAAUAGACC against PGM2: the seed-corrected z-score was -0.182.
As for UACAUCUAAUUCACAGUUC against F9, the figure is 0.676.
As for UAACUGUUCACCGCGUCCA against LINC01530, the figure is -0.696; as for UUCUCGUUGAUGCGGCUCC against ASB1, -2.16; as for UUUGGUAUCUCCGACCACC against UCP2, 0.898.
As for UCAGGAUAUAGUUUAGGAC against TMEM144, the seed-corrected z-score is 0.846.
Under UGAGUACCCAUGGUUGGAG against KY stands -1.24; under UUAGAGUCCAGAUUCAGGA against ST3GAL3, 0.675.
As for AGUGGAUACAUAGCUGUCU against ZBTB45, the figure is -0.6; as for AAAUAGACAAAUAGGAUCC against PSMD12, -2.98.
As for UCCGUUAUAAACAAACAGG against ITGA11, the figure is -0.259; as for UCUUCAAUAAUGAUCUCCU against MRI1, 0.722.
For the sequence AAUCAGUCAGGUAAAUGCC against ENTPD1, the seed-corrected z-score worked out at 0.248.
Under UGCUUAACAAGAUCUGAAC against ZNF271P stands -2.37; under AAGCCUAUGAUGAUCACUG against C3orf52, -0.911; under AAUGUUUCCCACAUGGAUG against SMARCB1, -1.85.
As to AAUGUAUCAAGUAUGUCGG against C16orf62, the seed-corrected z-score is -2.25.
Under UACCGGGAUACAUGCAUGC against KIAA1551 stands -2.73; under UAGGUCAUAACAGAAUGCU against FLNC, -0.156.
Under UCUAUUUUGACCGAGUAUG against CKAP4 stands 0.169; under UGAGAUUUGAUGAUUCUGC against OR7E24, 0.344.
Take UCUAGGCUCAGCAAUGACU against CD19: the seed-corrected z-score was 0.138.
As for UAAUGUACACCACAUUGGG against FAM198B, the figure is -2.46; as for UACGGGUGCAGUAGUGGUG against RGR, -0.158.
In turn, UUCUGCUUCCGGUAAAUGC against SH3TC1 registered a seed-corrected z-score of -0.467.
As for UUAGAAUCGACCGGCAUUC against KIT, the figure is 0.106; as for UCUUACAUAGGUAAUUGCC against AGTR1, -0.402.
For UGCAUGUCGGGAUAGUUGC against GRIN2D, the seed-corrected z-score is 0.123.
As for UCAGGGUUAGAGGUAGUGG against SMCR8, the figure is 0.401; as for UUACGUUCUUGAAAGGCGG against IARS, 1.47; as for UCAGGGUAUUCAUUGGUGC against INCA1, -3.45.
In the case of AAAACAUACAUUGACUUGC against LINC01098, the seed-corrected z-score was determined as -0.153.
Under AUAAGCAACACCAUUAUGG against BOLL stands 1.08; under UUGUCUUUUACUUCCAUCC against CLEC7A, -1.06.
As to UGAGUUUCAGGUUCUCCGG against CAB39L, the seed-corrected z-score is -2.64.
As for UCUUUGCUAGGUAAAAAGC against PRUNE, the figure is 1.32; as for AACCGAAGGAGAUUCCUGG against C8orf49, 0.161; as for AAAACGAUCAAAAUCUGUC against RPL14P1, -3.16.
AAUUCACAUGUUGUAAUCC against STRADBP1: the seed-corrected z-score was -0.053.
Regarding UUUCCUAUUCACAAGAGCG against FHIT, the seed-corrected z-score was found to be 1.2.
As for AAUCGCAUUGUUCAUGUCC against OR6K3, the figure is -1.67; as for UCCUUGCAAAUCUCCGACC against LTBP3, -1.01; as for AAACCGAUAAGAACUGAGA against TMEM41A, 0.54.
As for AAACCUAUUAACUUCAAGC against CHKA, the figure is -0.134; as for AAAGUUGAGGGUAGCACUC against AP5B1, 0.334.
As for AUGGGUCUCAUGCUCCUCU against TMEM74B, the figure is -2.13; as for UUAAUGAAUCUACAGUCCG against OTOR, 0.51.
AGUAUAUCACACUUGAUCC against COL4A4: the seed-corrected z-score is -0.00727.
As for UAAAUUUGCAUGAAGGUGU against TMEM179, the figure is 0.108; as for UCUAGGAGCAGCGCAACUG against ANKRD29, -0.882.
Under AAGGUAAACGAUUAAAUUG against LAMTOR3 stands 0.248; under UACAGUAGCACUGCCCUGU against LAMA5, -2.69.
As for ACAUUGGUACCUGUCAUCC against GLYCTK, the figure is 0.203; as for AAAAUAUAGAUAUCUAUGC against GADD45B, 1.35; as for AGCAGCAUCAUUCUCAUGU against LOXL4, 0.376.
The sequence UCAGUUUCCUCGCCGACUC against SH3BP5L registered a seed-corrected z-score of -2.66.
As for UACUGAGGACCUUUCGUUC against SPATA21, the figure is -0.926; as for UGCUUAACCACAGAAGCUG against ADSL, -0.731.
Sequence UACAGUACAAGUAUGAGCU against CYB561D2 gave a seed-corrected z-score of -1.33.
As for UCUCCUUUUAGCAUGAUCC against SNRPE, the figure is -2.15.
UUGAGUCCAAUGUCCACUC against TBC1D9B came in with a seed-corrected z-score of -0.454.
UCCACGUCAAAUUUAUCCC against SPAG1 had a seed-corrected z-score of 0.232.
In the case of AAUUGUCCAACAUCAACGA against METTL2A, the seed-corrected z-score is -1.52.
The sequence AUUCGAAUUAGGUAUUGGG against MAK16 had a seed-corrected z-score of 0.538.
Under UGCUUCAACAAAUCGGGCC against C7orf57 stands -2.05; under UGAUUGCAGAUGAUGAUCC against VHLL, -0.39; under UUAGUUCCCAAGUACUAUC against CHD9, 0.856.
Under UGGAUAGCGGUCCUCAUCC against IL17C stands 1.
Under UUGGGUGUCAGCAGUACUG against PRRC2A stands -2.05; under AUUCCGACCAUGGUAAAUG against NAAA, 0.829; under AGUGAUGACAUUGAUAUCG against SYDE1, 1.21.
For UAUGCUUUCAAAAGAGUCC against ETS1, the seed-corrected z-score is -1.16.

For the origin of these results see PubChem BioAssay AID1159506 (National Center for Advancing Translational Sciences (NCATS), 2015).
